# Screening results deposited in PubChem by National Center for Advancing Translational Sciences (NCATS).
# HPGD inh = blocks human HPGD enzyme activity. Potency, µM, most hits filed as inhibitors. AID 894. 4.3% of 150,000 active. purified HPGD, NADH fluorescence kinetic, PGE2 substrate
#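 NADH formation kinetics: reaction with 30 uM PGE2 and 1 mM NAD+ (final), 20 nM enzyme, Tris-HCl pH 8 with Tween 20, after 15 min compound preincubation at room temperature. Fluorescence change, last versus first of five reads.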
# Lamin A splicing = LMNA splicing modulation; HeLa LMNA splicing GFP/RFP minigene ratio, 48 h; Potency, µM (series often up to 46.1 µM), hits mostly inhibitors; 0.01% of 200,000 active; active means well fitted inhibition curve with a large enough effect in the signal ratio, with a control signal flat, not every such curve was filed as active; inconclusive means small, poorly fitted or top-dose-only effect, or effect the other way, or a change in a side signal; the % refers to the signal ratio
#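 S3 HeLa cells stably expressing lamin A-EGFP splicing minigene plus DsRed2, 600 cells/well, 48 h compound exposure at 37C. Laser-scanning cytometry; analysed as GFP (500-530 nm)/RFP (575-640 nm) total intensity ratio; 0.5% DMSO vehicle.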
# Luc counter = counter-screen: inhibitors of Kinase-Glo firefly luciferase | Potency, µM (top dose mostly 38.3 µM), actives largely listed as inhibitors | Kinase-Glo luciferase, ATP luminescence, 8 min | Q27757 | 0.28% of 200,000 active; active means well fitted curve in the direction sought with a large enough effect; inconclusive means small, poorly fitted or top-dose-only effect, or another doubt; inactive means no such curve, though single readings can be large; an effect the other way counts as inactive or inconclusive; further: nearly all actives have a fitted effect of over 60% in size
#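 Inhibition of Kinase-Glo luciferase light generation was assessed at 10 uM ATP in pH 7.2 imidazole buffer, with luminescence measured after eight minutes at ambient temperature.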
# ALDH1A1 block = blocks purified human ALDH1A1 activity | P00352 | Purified ALDH1A1, NADH fluorescence, propionaldehyde substrate | Potency, µM (top dose mostly 75.3 µM), most hits filed as inhibitors | 7.3% of 220,000 active | AID 1030
# Target sequence (P00352 whole entry, looked up): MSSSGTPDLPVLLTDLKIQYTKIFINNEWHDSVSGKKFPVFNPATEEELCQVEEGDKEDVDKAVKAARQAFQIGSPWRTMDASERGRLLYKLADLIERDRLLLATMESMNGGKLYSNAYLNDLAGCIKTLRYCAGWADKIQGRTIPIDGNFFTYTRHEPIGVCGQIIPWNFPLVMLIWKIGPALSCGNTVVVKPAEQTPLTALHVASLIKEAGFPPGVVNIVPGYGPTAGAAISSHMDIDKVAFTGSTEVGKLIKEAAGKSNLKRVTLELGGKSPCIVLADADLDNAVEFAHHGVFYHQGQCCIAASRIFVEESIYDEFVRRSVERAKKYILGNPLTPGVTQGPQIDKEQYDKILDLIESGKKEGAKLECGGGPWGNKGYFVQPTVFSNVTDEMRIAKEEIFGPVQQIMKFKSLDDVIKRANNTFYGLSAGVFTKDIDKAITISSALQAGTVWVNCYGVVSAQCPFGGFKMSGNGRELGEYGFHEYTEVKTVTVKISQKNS
# IMPase Li inh = cell-permeable IMPase inhibitors with lithium potentiation. CHO-M1 cells, IP1 TR-FRET (IP-One), carbachol + lithium. Potency, µM (top dose mostly 59.4 µM), hits mostly inhibitors. 0.35% of 210,000 active; active means well fitted curve in the direction sought with a large enough effect; inconclusive means small, poorly fitted or top-dose-only effect, or another doubt; inactive means no such curve, though single readings can be large; an effect the other way counts as inactive or inconclusive;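 further: IP1 builds up when IMPase is blocked and the TR-FRET signal falls; nearly all actives have a fitted effect of over 50% in size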
#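 Test compounds were applied to CHO-M1 cells previously cultured for 16–30 h at 2000 per well. A small lithium amount accompanied them; after 30 min at 37C, IP1 was quantified by TR-FRET.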
# Hits are given with their value; – = inactive; ? = inconclusive; · = no result shown; [ ] = another dose, or the depositor's remark. Shown are actives, neighbours in structure and some others; about 9% of the full set was active somewhere. Unless noted, the call rests on the fitted dose curve; in most records, active means well fitted inhibition curve with a large enough effect (not every such curve was filed as active); inconclusive means small, poorly fitted or top-dose-only effect, or another doubt; inactive means no such curve, though single readings can be large or run the other way.
SMILES,HPGD inh,Lamin A splicing,Luc counter,ALDH1A1 block,IMPase Li inh
CCCCCn1c(Sc2ncccn2)nc2c1c(=O)[nH]c(=O)n2C,–,–,–,–,–
CCn1c(SCC(=O)N/N=C(\C)c2ccncc2)nnc1-c1ccccc1,·,·,–,–,–
O=C(O)C12C[C@H]3C[C@@H](C1)CC(n1ncc(N4CCN(c5ccccc5)CC4)c(Cl)c1=O)(C3)C2,–,–,–,1.3µM,–
CC(=O)c1cccc2c(O)c(C3=Nc4ccccc4C3=O)[nH]c12,14.1µM,?,?,?,–
CC(O)c1nc2ccccc2n1CC(=O)Nc1ccc2c(c1)OCCO2 (stereo not drawn),·,–,–,–,–
CC1=CC(C)(C)N2C(=O)C3(C(C#N)=C(N)OC4=C3C(=O)CC(C)(C)C4)c3cccc1c32 (stereo not drawn),–,–,–,?,–
CCOC(=O)N1CCN(c2ncnc3c2oc2nc(C(C)C)c4c(c23)CCC4)CC1,?,–,–,1µM,–
CCn1c(C(=O)N2CCC(C(=O)NCCCSC3CCCCC3)CC2)cc2sccc21,–,–,–,3.16µM,–
CN(CCOC(=O)/C=C/c1ccco1)Cc1ccccc1,·,–,–,22.4µM,–
COC(=O)c1c(-c2ccc3ccccc3c2)csc1NC(=O)Cc1ccc(OC)c(OC)c1,–,?,–,–,–
CCOc1ccc(NC(=S)N/N=C(\C)Cc2ccc(OC)cc2)cc1,?,–,–,–,–
O=C(Nc1cccc(-n2cnnn2)c1)c1ccco1,–,–,–,40µM,–
Cc1ccc(C)c(NS(=O)(=O)c2ccc3[nH]c(=O)oc3c2)c1,·,·,–,–,–
COC(=O)C1CC(O)CN1C(=O)NC1CCCCC1 (stereo not drawn),·,·,–,?,–
COc1ccc(CCNC(=O)c2ccc3c(c2)N(Cc2ccc(Cl)cc2)C(=O)c2ccccc2S3)cc1OC,·,–,·,·,·
O=C(CSc1nc2ccccc2c(=O)n1-c1ccc(SC(F)F)cc1)Nc1ccc(N2CCOCC2)cc1,·,·,–,10µM,–
CC(=O)Nc1ccc(NC(=O)Cn2cnc3c(nnn3Cc3ccc(F)cc3)c2=O)cc1,·,·,–,11µM,–
Cc1cc(NC(=O)CSc2nc(-c3ccccc3C)nc3c2c(=O)n(C)c(=O)n3C)no1,·,–,·,·,·
Cc1c(Cc2ccccc2)sc(NC(=O)C(C)(C)C)c1C(N)=O,·,·,–,8.9µM,–
Cc1ccc(S(=O)(=O)N2CCC(C(=O)OCc3ccc([N+](=O)[O-])cc3)CC2)cc1,–,–,–,–,–
CCOc1ccc(S(=O)(=O)Nc2ccc(S(=O)(=O)N3CCOCC3)cc2)cc1,–,–,–,?,–
C=CCOc1ccccc1/C=N/O,16µM,–,–,–,–
Cc1ccc(C)c(N2CCN(S(=O)(=O)c3cnc(N)nc3)CC2)c1,·,–,·,·,·
Cc1sc2nc(CSCC(=O)Nc3ccc(OC(F)F)cc3)[nH]c(=O)c2c1C,·,·,–,40µM,–
COCc1cc(=O)[nH]c(SCCS(=O)(=O)c2ccc(C)cc2)n1,·,·,·,0.794µM,·
SMILES,HPGD inh,Lamin A splicing,Luc counter,ALDH1A1 block,IMPase Li inh
COc1ccccc1OCC(=O)Nc1nnc(-c2ccco2)s1,–,–,–,7.1µM,?
COc1ccc(C2=CC(=O)OC3(CCCC3)O2)cc1,–,–,–,13µM,–
COC(=O)c1sccc1NC(=O)CN(C)NS(=O)(=O)c1ccc(Cl)cc1,–,–,–,2.5µM,–
CC(C)NC(=O)c1cnc(N2CCN(c3ccccn3)CC2)c2ccccc12,?,?,–,31.6µM,–
Cc1ccc(CNC(=O)CCCCCn2c(=O)[nH]c3ccccc3c2=O)cc1,·,–,·,·,·
O=C(N/N=C/C=C/c1ccco1)c1cnccn1,·,·,·,3.2µM,·
O=C(O)c1ccc(-n2nnnc2SCc2ccccc2)cc1,20µM,–,–,–,–
N#CC1=C(N)OC2=C(C(=O)CCC2)[C@]12C(=O)N(CC(N)=O)c1ccccc12,·,–,·,–,·
COc1cc2c3c(c1)C1(C(=O)N3C(C)(C)C=C2C)C(C#N)=C(N)Oc2cc(C)oc(=O)c21 (stereo not drawn),–,?,–,3.98µM,–
O=C(CCl)Nc1ccc(Oc2cnc3ccccc3n2)cc1,–,?,–,0.112µM,–
O=C(NCc1ccco1)NC1CCCCC1,–,–,–,–,–
CCCCN1C(=O)CN(C2CCCCC2)C(=O)C1c1ccc(OC(C)C)c(OC)c1 (stereo not drawn),·,–,·,·,·
CCOc1ccc(-c2nnc(SCc3nnc(-c4ccccc4)o3)n2-c2ccccc2F)cc1,13µM,–,–,–,–
CCN(CC)C(=O)Cn1cc(C(=O)C(=O)NCc2ccco2)c2ccccc21,·,·,–,–,–
Cc1sc2nc(CN3CCOCC3)nc(Oc3ccc(NC(=O)c4ccco4)cc3)c2c1C,·,–,·,18µM,·
C=CCc1ccc(OCCOc2cccc3ccc(C)nc23)c(OC)c1,–,?,–,?,–
Cc1cc(OCc2ccc(C(=O)n3cccn3)o2)ccc1Cl,32µM,–,–,–,–
CN(C)C(CNc1ccc([N+](=O)[O-])cc1C#N)c1ccccc1 (stereo not drawn),·,·,·,–,–
Cc1ccc(-c2nc3cccnc3o2)cc1NC(=O)COc1ccc(C(C)(C)C)cc1,?,–,–,?,–
CCCCCCCC/C=C\C/C=C\C=C\C(O)CCCC(=O)O (stereo not drawn),–,·,–,–,–
S=c1[nH]nc(-c2ccccn2)n1/N=C/c1ccc(Cl)cc1,·,·,·,–,·
O=C(Nc1cccc(F)c1)N1CC2(CCN(C(=O)c3ccco3)CC2)C1,–,·,–,11µM,–
O=C(O)C(=O)/C(=C\c1cccc(Cl)c1)c1ccc2ccccc2n1,·,?,–,?,–
O=C(Nc1nccs1)C1CCCN1S(=O)(=O)c1ccc(Cl)cc1 (stereo not drawn),–,–,–,17.8µM,–
Cc1ccc(C(=O)OCC(=O)NCCC2=CCCCC2)s1,–,–,–,?,–
CCOC(=O)N1CCN(C2=CC(=O)OC23CCCCC3)CC1,–,–,–,?,–
O=[N+]([O-])c1ccc(CN2CCOCCOCCOCC2)cc1,–,–,–,–,–
Cc1sc2nc(SCC(=O)C(C)(C)C)n(Cc3ccco3)c(=O)c2c1C,–,?,–,?,–
